Laboratory results reported in publication PMC7862700, “An all-to-all approach to the identification of sequence-specific readers for epigenetic DNA modifications on cytosine”.

Experiments:
Assay in all cases: DAPPL (digital affinity profiling via proximity ligation, sequencing); 10 mM Tris-HCl pH 7.5, 50 mM NaCl, 1 mM DTT, 4% glycerol, room temperature, 30 min; GST-TFs on glutathione beads, 16-mer random dsDNA library, 0.1% formaldehyde crosslink after washing; high values mean tight binding
FEV = biological target: T1, FEV (Homo sapiens, UniProt Q99581 1-238); settings: protein: recombinant; tags: N-terminal GST; dsDNA, one strand shown
T1 sequence: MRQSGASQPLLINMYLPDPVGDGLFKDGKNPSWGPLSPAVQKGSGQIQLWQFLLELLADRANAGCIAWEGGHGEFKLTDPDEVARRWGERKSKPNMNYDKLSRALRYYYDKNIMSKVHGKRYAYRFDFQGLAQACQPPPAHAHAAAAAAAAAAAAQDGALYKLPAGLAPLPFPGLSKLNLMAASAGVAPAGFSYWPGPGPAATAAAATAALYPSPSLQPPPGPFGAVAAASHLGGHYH
Outline: (§1)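 Binding signal is each hexamer's read frequency for a factor divided by its frequency in the tag-only sample. The factors were GST-fused human transcription factors from yeast, captured on glutathione beads, DNA-barcoded and pooled with that sample. Pools were incubated with 200 nmole of a random double-stranded 16-mer DNA library in Tris/NaCl/DTT/glycerol buffer at room temperature for 30 min, then washed, crosslinked with 0.1% formaldehyde, proximity-ligated with BsaI/T4 ligase (1 h, 37 °C), PCR-amplified and sequenced on an Illumina NextSeq500.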

ETV5 = ETV5 (Homo sapiens, UniProt P41161 1-510); settings: protein: recombinant; tags: N-terminal GST; dsDNA, one strand shown
ETV5, sequence (P41161 whole entry): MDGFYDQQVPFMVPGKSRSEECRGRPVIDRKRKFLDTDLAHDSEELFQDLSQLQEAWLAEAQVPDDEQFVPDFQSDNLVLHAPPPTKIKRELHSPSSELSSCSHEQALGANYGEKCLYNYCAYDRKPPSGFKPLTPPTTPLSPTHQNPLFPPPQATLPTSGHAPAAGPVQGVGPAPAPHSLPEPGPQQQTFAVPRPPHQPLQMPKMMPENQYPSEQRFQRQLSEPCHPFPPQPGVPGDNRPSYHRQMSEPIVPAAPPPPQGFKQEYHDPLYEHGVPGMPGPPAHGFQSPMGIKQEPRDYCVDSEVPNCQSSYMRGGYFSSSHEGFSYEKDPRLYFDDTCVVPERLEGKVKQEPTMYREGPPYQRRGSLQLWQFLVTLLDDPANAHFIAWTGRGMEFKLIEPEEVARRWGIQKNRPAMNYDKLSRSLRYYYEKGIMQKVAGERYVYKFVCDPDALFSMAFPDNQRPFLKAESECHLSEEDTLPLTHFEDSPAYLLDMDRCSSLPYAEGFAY
Outline: as §1

HSF1 = HSF1 (Homo sapiens, UniProt Q00613 1-529); settings: protein: recombinant; tags: N-terminal GST; chain copies: 3; dsDNA, one strand shown
HSF1, sequence (Q00613 whole entry): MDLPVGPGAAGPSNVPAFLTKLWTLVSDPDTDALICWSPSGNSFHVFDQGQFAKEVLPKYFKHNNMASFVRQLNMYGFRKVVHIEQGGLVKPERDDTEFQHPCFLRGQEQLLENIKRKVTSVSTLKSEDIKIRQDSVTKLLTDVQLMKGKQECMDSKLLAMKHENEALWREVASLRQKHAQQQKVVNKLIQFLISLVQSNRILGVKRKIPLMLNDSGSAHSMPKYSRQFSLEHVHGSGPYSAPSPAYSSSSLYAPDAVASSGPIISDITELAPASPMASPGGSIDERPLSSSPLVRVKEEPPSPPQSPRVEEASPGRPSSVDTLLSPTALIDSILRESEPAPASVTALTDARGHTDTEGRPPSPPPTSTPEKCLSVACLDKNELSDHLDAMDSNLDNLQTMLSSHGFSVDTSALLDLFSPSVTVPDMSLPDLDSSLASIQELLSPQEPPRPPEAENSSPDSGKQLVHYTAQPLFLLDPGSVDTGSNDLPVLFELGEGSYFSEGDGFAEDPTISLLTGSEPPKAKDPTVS
Outline: as §1

ELF4 = ELF4 (Homo sapiens, UniProt Q99607 1-663); settings: protein: recombinant; tags: N-terminal GST; dsDNA, one strand shown
ELF4, sequence (Q99607 whole entry): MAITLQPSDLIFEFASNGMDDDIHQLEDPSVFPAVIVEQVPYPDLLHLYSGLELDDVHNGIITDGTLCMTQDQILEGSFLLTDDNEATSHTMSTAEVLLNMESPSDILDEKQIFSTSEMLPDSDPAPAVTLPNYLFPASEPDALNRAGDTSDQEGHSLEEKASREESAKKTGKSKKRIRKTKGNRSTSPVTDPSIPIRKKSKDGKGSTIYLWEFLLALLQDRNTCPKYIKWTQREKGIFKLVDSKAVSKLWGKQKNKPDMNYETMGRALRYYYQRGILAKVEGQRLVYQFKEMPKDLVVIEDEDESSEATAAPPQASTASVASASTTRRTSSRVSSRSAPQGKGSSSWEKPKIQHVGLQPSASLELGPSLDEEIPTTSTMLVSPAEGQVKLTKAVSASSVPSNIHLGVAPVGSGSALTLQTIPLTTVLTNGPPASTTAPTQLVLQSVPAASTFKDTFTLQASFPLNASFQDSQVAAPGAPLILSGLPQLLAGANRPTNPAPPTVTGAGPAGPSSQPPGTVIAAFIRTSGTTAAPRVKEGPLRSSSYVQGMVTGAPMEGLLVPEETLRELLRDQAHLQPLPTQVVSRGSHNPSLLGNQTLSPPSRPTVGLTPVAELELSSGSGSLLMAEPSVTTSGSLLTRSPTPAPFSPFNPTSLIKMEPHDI
Outline: as §1

ELK4 = biological target: T2, ELK4 (Homo sapiens, UniProt P28324-2 1-405); settings: protein: recombinant; tags: N-terminal GST; dsDNA, one strand shown
T2 sequence: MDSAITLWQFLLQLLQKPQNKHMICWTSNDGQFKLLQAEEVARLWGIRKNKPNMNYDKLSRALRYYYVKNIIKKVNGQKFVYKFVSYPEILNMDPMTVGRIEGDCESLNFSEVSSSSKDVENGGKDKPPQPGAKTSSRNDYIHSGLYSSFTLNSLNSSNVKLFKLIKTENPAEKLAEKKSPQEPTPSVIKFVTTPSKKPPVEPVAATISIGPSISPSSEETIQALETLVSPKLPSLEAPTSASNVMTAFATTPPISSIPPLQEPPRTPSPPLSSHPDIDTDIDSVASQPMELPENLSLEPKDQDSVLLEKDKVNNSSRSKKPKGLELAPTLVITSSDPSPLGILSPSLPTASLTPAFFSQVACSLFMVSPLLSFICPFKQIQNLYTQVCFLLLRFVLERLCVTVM
Outline: as §1

ETV2 = biological target: T3, ETV2 (Homo sapiens, UniProt O00321 1-342); settings: protein: recombinant; tags: N-terminal GST; dsDNA, one strand shown
T3 sequence: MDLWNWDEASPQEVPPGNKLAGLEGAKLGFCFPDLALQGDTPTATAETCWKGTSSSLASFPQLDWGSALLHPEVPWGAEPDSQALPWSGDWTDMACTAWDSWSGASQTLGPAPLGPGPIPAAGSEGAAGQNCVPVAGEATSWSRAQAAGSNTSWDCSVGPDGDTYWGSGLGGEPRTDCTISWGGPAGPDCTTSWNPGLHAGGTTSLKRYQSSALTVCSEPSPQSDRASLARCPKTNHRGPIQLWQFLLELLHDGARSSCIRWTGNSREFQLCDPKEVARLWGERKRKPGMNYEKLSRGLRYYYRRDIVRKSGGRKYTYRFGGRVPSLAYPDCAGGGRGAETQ
Outline: as §1

ELF3 = biological target: T4, ELF3 (Homo sapiens, UniProt P78545 1-371); settings: protein: recombinant; tags: N-terminal GST; dsDNA, one strand shown
T4 sequence: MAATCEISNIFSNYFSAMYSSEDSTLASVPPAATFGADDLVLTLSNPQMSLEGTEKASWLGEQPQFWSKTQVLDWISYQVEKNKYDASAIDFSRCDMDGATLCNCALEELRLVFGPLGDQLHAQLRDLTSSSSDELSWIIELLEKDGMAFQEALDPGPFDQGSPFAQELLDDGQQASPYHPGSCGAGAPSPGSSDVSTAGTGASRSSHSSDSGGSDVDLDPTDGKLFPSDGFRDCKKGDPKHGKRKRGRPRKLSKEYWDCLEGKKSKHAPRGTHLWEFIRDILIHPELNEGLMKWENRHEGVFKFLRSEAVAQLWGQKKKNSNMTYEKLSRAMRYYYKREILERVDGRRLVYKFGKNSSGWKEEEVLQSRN
Outline: as §1

CRX = CRX (Homo sapiens, UniProt O43186 1-299); settings: protein: recombinant; tags: N-terminal GST; dsDNA, one strand shown
CRX, sequence (O43186 whole entry): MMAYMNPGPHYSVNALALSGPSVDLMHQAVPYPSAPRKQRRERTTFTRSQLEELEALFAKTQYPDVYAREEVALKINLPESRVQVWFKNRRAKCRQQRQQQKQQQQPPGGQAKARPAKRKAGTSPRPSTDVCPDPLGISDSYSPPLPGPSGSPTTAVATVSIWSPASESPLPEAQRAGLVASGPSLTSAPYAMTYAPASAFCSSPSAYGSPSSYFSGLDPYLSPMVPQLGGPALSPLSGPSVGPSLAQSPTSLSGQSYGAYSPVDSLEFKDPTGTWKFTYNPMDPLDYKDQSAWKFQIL
Outline: as §1

ETV1 = ETV1 (Homo sapiens, UniProt P50549 1-477); settings: protein: recombinant; tags: N-terminal GST; dsDNA, one strand shown
ETV1, sequence (P50549 whole entry): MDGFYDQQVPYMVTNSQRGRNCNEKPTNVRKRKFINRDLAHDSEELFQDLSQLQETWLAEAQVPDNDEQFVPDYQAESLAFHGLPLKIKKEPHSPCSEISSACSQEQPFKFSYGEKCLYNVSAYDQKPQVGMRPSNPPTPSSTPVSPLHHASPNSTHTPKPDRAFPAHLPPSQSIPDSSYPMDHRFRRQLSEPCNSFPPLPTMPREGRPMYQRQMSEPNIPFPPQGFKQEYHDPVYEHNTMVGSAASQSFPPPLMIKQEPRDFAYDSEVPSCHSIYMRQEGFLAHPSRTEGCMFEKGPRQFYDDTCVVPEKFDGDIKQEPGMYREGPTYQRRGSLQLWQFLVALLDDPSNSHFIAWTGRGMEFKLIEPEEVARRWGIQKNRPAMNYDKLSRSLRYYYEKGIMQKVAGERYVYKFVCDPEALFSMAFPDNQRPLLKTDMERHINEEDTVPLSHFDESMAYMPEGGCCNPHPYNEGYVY
Outline: as §1

ERF = biological target: T5, ERF (Homo sapiens, UniProt P50548 1-548); settings: protein: recombinant; tags: N-terminal GST; dsDNA, one strand shown
T5 sequence: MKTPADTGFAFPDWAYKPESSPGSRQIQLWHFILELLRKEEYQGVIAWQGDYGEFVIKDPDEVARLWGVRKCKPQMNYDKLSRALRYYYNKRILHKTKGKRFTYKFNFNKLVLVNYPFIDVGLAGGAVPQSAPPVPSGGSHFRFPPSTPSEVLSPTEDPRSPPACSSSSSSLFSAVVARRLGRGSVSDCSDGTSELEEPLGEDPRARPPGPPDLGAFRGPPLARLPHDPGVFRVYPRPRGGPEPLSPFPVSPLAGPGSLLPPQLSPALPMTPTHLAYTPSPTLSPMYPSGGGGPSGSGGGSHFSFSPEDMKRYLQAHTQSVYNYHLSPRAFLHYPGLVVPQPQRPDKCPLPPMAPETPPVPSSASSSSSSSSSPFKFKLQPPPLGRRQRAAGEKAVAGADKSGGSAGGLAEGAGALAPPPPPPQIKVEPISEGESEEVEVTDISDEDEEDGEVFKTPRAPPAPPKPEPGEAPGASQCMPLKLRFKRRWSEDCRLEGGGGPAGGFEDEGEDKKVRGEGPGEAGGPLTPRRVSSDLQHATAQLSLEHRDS
Outline: as §1

ETV3L = biological target: T6, ETV3L (Homo sapiens, UniProt Q6ZN32 1-361); settings: protein: recombinant; tags: N-terminal GST; dsDNA, one strand shown
T6 sequence: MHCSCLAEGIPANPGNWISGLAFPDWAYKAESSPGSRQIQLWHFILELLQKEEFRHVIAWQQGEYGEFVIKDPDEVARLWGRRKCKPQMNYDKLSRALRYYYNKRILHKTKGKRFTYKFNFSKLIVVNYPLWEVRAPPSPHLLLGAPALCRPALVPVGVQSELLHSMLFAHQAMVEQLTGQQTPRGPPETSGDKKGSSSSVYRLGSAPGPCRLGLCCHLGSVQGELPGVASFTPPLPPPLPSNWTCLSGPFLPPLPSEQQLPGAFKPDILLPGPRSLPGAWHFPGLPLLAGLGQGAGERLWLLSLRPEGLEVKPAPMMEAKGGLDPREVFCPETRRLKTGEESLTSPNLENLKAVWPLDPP
Outline: as §1

ETS2 = biological target: T7, ETS2 (Homo sapiens, UniProt P15036 1-469); settings: protein: recombinant; tags: N-terminal GST; dsDNA, one strand shown
T7 sequence: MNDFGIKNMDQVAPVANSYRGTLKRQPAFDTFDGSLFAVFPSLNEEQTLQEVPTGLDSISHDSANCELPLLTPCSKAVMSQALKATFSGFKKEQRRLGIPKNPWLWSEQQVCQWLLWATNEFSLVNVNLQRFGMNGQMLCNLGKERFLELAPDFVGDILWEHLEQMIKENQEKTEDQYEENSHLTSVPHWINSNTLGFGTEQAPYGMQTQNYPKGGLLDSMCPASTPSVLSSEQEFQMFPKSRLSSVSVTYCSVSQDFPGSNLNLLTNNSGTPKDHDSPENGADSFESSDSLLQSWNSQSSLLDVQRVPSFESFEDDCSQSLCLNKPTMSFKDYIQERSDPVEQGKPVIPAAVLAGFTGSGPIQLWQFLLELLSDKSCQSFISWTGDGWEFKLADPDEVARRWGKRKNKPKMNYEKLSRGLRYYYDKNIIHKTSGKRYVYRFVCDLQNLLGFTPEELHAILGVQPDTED
Outline: as §1

SPDEF = biological target: T8, SPDEF (Homo sapiens, UniProt O95238 1-335); settings: protein: recombinant; tags: N-terminal GST; dsDNA, one strand shown
T8 sequence: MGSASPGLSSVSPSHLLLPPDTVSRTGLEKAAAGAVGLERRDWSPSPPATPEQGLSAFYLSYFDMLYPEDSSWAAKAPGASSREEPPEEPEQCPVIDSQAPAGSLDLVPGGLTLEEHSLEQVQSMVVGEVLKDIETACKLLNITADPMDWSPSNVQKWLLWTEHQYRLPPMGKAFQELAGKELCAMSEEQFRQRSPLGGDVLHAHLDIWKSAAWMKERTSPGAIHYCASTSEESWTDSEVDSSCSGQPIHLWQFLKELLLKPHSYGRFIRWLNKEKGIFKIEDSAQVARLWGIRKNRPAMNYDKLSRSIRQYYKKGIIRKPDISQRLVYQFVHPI
Outline: as §1

ETV7 = biological target: T9, ETV7 (Homo sapiens, UniProt Q9Y603 1-341); settings: protein: recombinant; tags: N-terminal GST; dsDNA, one strand shown
T9 sequence: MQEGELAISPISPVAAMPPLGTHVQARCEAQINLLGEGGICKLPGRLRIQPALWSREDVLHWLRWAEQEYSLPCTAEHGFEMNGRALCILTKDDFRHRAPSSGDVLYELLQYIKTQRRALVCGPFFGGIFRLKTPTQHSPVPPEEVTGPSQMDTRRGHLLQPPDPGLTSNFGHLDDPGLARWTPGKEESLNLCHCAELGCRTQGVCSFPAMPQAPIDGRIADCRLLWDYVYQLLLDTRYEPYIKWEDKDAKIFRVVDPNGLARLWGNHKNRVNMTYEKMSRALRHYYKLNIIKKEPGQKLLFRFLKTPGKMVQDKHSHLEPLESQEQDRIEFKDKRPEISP
Outline: as §1

ELF5 = biological target: T10, ELF5 (Homo sapiens, UniProt Q9UKW6-2 1-255); settings: protein: recombinant; tags: N-terminal GST; dsDNA, one strand shown
T10 sequence: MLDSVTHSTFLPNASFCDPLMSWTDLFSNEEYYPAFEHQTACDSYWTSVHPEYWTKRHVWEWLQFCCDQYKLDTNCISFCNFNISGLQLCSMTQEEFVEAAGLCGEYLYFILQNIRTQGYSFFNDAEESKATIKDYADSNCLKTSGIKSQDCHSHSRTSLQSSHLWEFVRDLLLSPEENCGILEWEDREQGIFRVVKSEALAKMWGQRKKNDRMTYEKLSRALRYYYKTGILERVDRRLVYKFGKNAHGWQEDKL
Outline: as §1

ETV3 = biological target: T11, ETV3 (Homo sapiens, UniProt P41162-2 1-143); settings: protein: recombinant; tags: N-terminal GST; dsDNA, one strand shown
T11 sequence: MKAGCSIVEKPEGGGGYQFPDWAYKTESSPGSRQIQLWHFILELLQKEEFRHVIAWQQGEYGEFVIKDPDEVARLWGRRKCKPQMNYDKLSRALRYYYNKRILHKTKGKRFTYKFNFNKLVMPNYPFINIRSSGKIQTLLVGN
Outline: as §1

ETV6 = ETV6 (Homo sapiens, UniProt P41212 1-452); settings: protein: recombinant; tags: N-terminal GST; dsDNA, one strand shown
ETV6, sequence (P41212 whole entry): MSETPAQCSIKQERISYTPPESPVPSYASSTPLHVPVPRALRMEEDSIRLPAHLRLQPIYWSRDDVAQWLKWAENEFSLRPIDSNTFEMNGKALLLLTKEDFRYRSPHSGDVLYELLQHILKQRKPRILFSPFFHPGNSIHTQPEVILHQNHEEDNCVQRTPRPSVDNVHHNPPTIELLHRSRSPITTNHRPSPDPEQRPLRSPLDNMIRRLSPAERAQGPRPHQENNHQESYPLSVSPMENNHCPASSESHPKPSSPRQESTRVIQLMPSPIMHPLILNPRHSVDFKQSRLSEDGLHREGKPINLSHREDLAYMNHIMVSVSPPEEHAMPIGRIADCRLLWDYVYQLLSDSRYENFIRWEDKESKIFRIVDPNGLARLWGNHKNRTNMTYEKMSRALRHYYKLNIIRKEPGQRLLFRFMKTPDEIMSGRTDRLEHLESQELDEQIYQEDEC
Outline: as §1

| Sequence | binding signal (FEV) | binding signal (ETV5) | binding signal (HSF1) | binding signal (ELF4) | binding signal (ELK4) | binding signal (ETV2) | binding signal (ELF3) | binding signal (CRX) | binding signal (ETV1) | binding signal (ERF) | binding signal (ETV3L) | binding signal (ETS2) | binding signal (SPDEF) | binding signal (ETV7) | binding signal (ELF5) | binding signal (ETV3) | binding signal (ETV6) |
| --- | --- | --- | --- | --- | --- | --- | --- | --- | --- | --- | --- | --- | --- | --- | --- | --- | --- |
| CTTTCG | 1.26 fold enrichment (6-mer frequency, TF over GST control) | 1.27 fold enrichment (6-mer frequency, TF over GST control) | 1.65 fold enrichment (6-mer frequency, TF over GST control) | 1.19 fold enrichment (6-mer frequency, TF over GST control) | 1.4 fold enrichment (6-mer frequency, TF over GST control) | 1.3 fold enrichment (6-mer frequency, TF over GST control) | 1.4 fold enrichment (6-mer frequency, TF over GST control) | 1.37 fold enrichment (6-mer frequency, TF over GST control) | 1.36 fold enrichment (6-mer frequency, TF over GST control) | 1.23 fold enrichment (6-mer frequency, TF over GST control) | 1.29 fold enrichment (6-mer frequency, TF over GST control) | 1.32 fold enrichment (6-mer frequency, TF over GST control) | 1.22 fold enrichment (6-mer frequency, TF over GST control) | 1.3 fold enrichment (6-mer frequency, TF over GST control) | 1.26 fold enrichment (6-mer frequency, TF over GST control) | 1.16 fold enrichment (6-mer frequency, TF over GST control) | 1.23 fold enrichment (6-mer frequency, TF over GST control) |
| TTTAGG | 1.09 fold enrichment (6-mer frequency, TF over GST control) | 1.06 fold enrichment (6-mer frequency, TF over GST control) | 1.25 fold enrichment (6-mer frequency, TF over GST control) | 1.05 fold enrichment (6-mer frequency, TF over GST control) | 1.11 fold enrichment (6-mer frequency, TF over GST control) | 1.09 fold enrichment (6-mer frequency, TF over GST control) | 1.09 fold enrichment (6-mer frequency, TF over GST control) | 1.5 fold enrichment (6-mer frequency, TF over GST control) | 1.13 fold enrichment (6-mer frequency, TF over GST control) | 1.22 fold enrichment (6-mer frequency, TF over GST control) | 1.02 fold enrichment (6-mer frequency, TF over GST control) | 1.11 fold enrichment (6-mer frequency, TF over GST control) | 1.09 fold enrichment (6-mer frequency, TF over GST control) | 1.19 fold enrichment (6-mer frequency, TF over GST control) |  | 1.07 fold enrichment (6-mer frequency, TF over GST control) | 1.19 fold enrichment (6-mer frequency, TF over GST control) |
